# TDP1 cell CPT – growth inhibition of DT40 Tdp1-/-;hTDP1 cells with camptothecin (screen for TDP1 inhibitors); chicken DT40 Tdp1-/-;hTDP1 cells + 20 nM CPT, ATP luminescence, 48 h; Potency, µM (doses to about 46.2 µM), for inactives: top-dose activity change, negative = growth inhibition, most hits filed as inhibitors; 420,000 tested, 12% active; AID 686979; also: potency is read from the fitted curve at half-maximal effect; nearly all actives have a fitted effect of over 55% in size
#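 Chicken DT40 Tdp1-/- cells stably complemented with human TDP1 were seeded at 400 cells/well in medium containing 20 nM camptothecin, exposed to pin-transferred compounds, and grown at 37 °C for at least 48 hr. Viability was read as ATP luminescence.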
# Gal4-VP16 FLuc – inhibits Gal4-VP16 luciferase reporter, ROR gamma counter-screen | Potency, µM (highest dose often 53.6 µM), inactives show top-dose activity, negative = inhibition, most hits filed as inhibitors | AID 2546 | 310,000 tested, 3.5% active | Drosophila S2 Gal4-VP16 UAS-luciferase, luminescence, 20 h;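 also: Gal4-VP16 expression switched on by copper sulfate through the metallothionein promoter; potency is read from the fitted curve at half-maximal effect; nearly all actives have a fitted effect of over 50% in size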
# DT40 TDP1 no CPT – qHTS for Inhibitors of human tyrosyl-DNA phosphodiesterase 1 (TDP1): qHTS in cells in absence of CPT; Potency, µM (series often up to 46.2 µM), without a hit: top-dose activity change, negative = growth inhibition, usual class: inhibitors; DT40 Tdp1-/- hTDP1 cells, no CPT, ATP luminescence, 48 h; 420,000 tested, 15% active; also: potency is read from the fitted curve at half-maximal effect; nearly all actives have a fitted effect of over 55% in size
#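 Seeded 400 DT40-hTDP1 cells/well (vehicle DMSO, no 20 nM CPT); pinned compounds; ≥48 hr at 37 °C; CellTiter-Glo luminescence as viability measure.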
# RORg inh – ROR gamma (mouse) transcription inhibition. Drosophila S2 Gal4-RORgamma UAS-luciferase reporter, 20 h. Potency, µM (doses to about 53.6 µM), for the others: at the highest dose activity change, negative = inhibition, usual class: inhibitors. 310,000 tested, 5.4% active; also: potency is read from the fitted curve at half-maximal effect; nearly all actives have a fitted effect of over 60% in size
# Target sequence (P51450 whole entry, looked up, the tested form may be a part): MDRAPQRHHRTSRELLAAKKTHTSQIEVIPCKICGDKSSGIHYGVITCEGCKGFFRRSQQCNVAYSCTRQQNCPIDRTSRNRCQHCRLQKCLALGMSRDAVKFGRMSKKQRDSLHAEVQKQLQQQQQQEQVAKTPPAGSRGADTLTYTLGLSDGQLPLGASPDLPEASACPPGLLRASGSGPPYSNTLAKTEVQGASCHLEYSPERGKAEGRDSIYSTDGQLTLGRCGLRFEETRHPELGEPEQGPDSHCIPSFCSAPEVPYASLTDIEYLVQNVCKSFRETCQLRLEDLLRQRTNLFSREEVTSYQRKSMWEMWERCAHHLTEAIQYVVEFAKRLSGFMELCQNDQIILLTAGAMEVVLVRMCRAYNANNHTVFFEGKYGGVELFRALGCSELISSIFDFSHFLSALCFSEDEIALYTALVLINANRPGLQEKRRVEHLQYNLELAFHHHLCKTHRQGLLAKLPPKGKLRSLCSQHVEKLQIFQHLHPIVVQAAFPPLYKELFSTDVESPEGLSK
#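 Drosophila S2 cells stably expressing Gal4-DBD/mouse RORγ fusion under metallothionein promoter plus UAS-luciferase; compound 1 h, then 700 uM CuSO4 induction for 20 h at ambient temperature; inhibition read as reduced luminescence.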
# LDHA inh – blocks human lactate dehydrogenase A; 480,000 tested, 0.15% active; purified LDHA, NADH/diaphorase-resazurin fluorescence; stronger effect = lower value; activity change, % (values are at about 110 or 230 µM); AID 1347041; P00338; in the data active = activity change below about -30%; inconclusive = mostly about -25% to -30%;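 also: plate controls were DMSO wells for no effect and wells without enzyme for full effect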
#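 Enzyme activity of human lactate dehydrogenase 5 (2 nM; 0.06 mM NADH, 0.2 mM pyruvate, 5 min, RT) is measured via a resazurin/diaphorase fluorescence readout of residual NADH.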
# IL-1B inflam inh – inflammasome signaling inhibition, IL-1 beta readout; THP-1 LPS/ATP IL-1B secretion, AlphaLISA, 16 h; stronger effect = lower value; activity change, % at 57.5 µM; 360,000 tested, 4.7% active; in the data active = activity change below about -50%; inconclusive = mostly about -30% to -49%
#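 THP-1 cells pretreated 1 hr with compounds (up to 57.5 uM final), then stimulated with LPS (250 ng/mL final) plus ATP (1.25 mM final); secreted IL-1B measured by AlphaLISA after 16 hr, decreased signal indicating inhibition.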
# * = called active by the depositor; ? = inconclusive; . = no result shown; ! = a repeat was not active; [ ] = remark or other dose. In the library only some 18% were active in any assay of this set; here they are far more common. Unless noted, calls follow the shape of the dose curve; as a rule, active = well fitted curve in the direction sought with a large enough effect; inconclusive = small, poorly fitted or top-dose-only effect, or another doubt; inactive = no such curve, though single readings can be large; an effect the other way counts as inactive or inconclusive. Unless noted, % is scaled to controls: 0 for no effect and ±100 for the full control effect.
SMILES,TDP1 cell CPT,Gal4-VP16 FLuc,DT40 TDP1 no CPT,RORg inh,LDHA inh,IL-1B inflam inh
COC(=O)c1sccc1S(=O)(=O)N1CCN(c2cccc(C)c2C)CC1,?,.,23µM*,.,-7,.
O=C(C[C@H]1C[C@H](C(=O)N2CCOCC2)[C@@]2(CCC3CCCC3)c3[nH]c4ccc(Cl)cc4c3CCN2C1=O)NCCCn1ccnc1,?,.,?,.,-14,-59*
CC(=O)N1CCN(c2nc(-c3cccs3)nc3ccccc23)CC1,-7%,-4%,?,-18%,1,-86*
COc1ccc(-c2cn3c(n2)sc2cc(C(=O)NC4CCCc5ccccc54)ccc23)cc1 (stereo not drawn),8.2µM*,.,5.8µM*,.,-11,.
Cc1cc2oc(=O)cc(-c3ccccc3)c2c2occ(-c3ccccc3)c12,.,.,.,.,24,.
CCN1CCN(CCCNC(=O)C2CCN(c3nnc(-n4cccc4)s3)CC2)CC1,-12%,2%,10%,-18%,-9,6
Cc1ccc(CNC(=O)c2ccc(NC(=O)c3nsc4ccccc34)cc2)cc1,10%,.,-15%,.,-8,.
CN1CCC(=O)N([C@H](CSc2ccccc2)c2ccccc2)CC1,?,4%,18µM*!,19%,-4,4
O=c1[nH]c(SCc2ccc(F)cc2)nc2c1cnn2CCO,.,.,.,.,3,.
COc1cccc2c1OC1(CCN(C)CC1)N1N=C(c3ccccc3)CC21 (stereo not drawn),.,.,.,.,5,.
Cc1ccc(/C=C/c2nc3ccccc3[nH]2)o1,23µM*,-11%,16µM*,11µM*,4,-73*
C/C(O)=C(\C#N)c1nnc2n1CCCCC2,21%,4%,10%,?,2,11
COc1cc2c(cc1OC)C(COc1cc(C)cc(C)c1)N(C(=O)C(C)(C)C)CC2 (stereo not drawn),?,.,26µM*,.,3,.
O=[N+]([O-])c1cccc(-c2nnn(C34CC5CC(CC(C5)C3)C4)n2)c1,?,5%,18µM*,19%,-11,-19
CCCCCC(=O)Nc1cccc(C2=NOC3(C2)C[C@@H](C(N)=O)N(C(=O)Cc2ccc([N+](=O)[O-])cc2)C3)c1 (stereo partly drawn),?,1%,?,13%,6,-29
COC(=O)c1scc(S(=O)(=O)C(C)C)c1N/N=C(\C#N)C(=O)c1ccc(Cl)cc1,?,?,23µM*,-30%,-9,-8
CCC1CCCCN1C(=O)CN1C(=O)N(c2ccc(F)cc2)S(=O)(=O)c2ccccc21 (stereo not drawn),.,.,.,.,-1,.
Cc1cc(C)n2nc(-c3cccnc3)nc2n1,4%,8%,-12%,-1%,-1,-8
CCCCc1ccc(-n2nnnc2SCC(=O)Nc2cccc(NC(C)=O)c2)cc1,.,.,.,.,-5,.
COc1ccc(OC)c(CNC(=O)Cc2ccc(NC(=O)N3CCCCc4ccccc43)cc2)c1,12µM*,.,9.2µM*,.,-2,.
N#Cc1cc(C(=O)c2cc(Cl)ccc2O)cn(C2CCCCC2)c1=O,.,.,.,.,-20,.
Cc1ccc(OCC(=O)Nc2ccc3nc(SCC(=O)N4CCCC4)sc3c2)cc1C,-95%,.,23µM*,.,3,.
CC[C@]12c3[nH]c4cc(-c5ccco5)ccc4c3CCN1C(=O)[C@@H](CC(=O)NCc1ccc(OC)c(OC)c1)C[C@@H]2C(=O)N1CCN(C(=O)c2ccco2)CC1,?,.,?,.,-3,?
Cc1ccc(-n2cc3c(c2-c2ccccc2)c(=O)n(C)c(=O)n3C)c(C)c1,.,.,.,.,20,.
O=C(CSc1ccc2ccccc2n1)NCCc1ccc(F)cc1,.,.,.,.,-5,.
SMILES,TDP1 cell CPT,Gal4-VP16 FLuc,DT40 TDP1 no CPT,RORg inh,LDHA inh,IL-1B inflam inh
O=C1CC(=O)CC(c2ccc(F)cc2)C1,.,.,.,.,2,.
COc1ccc(-c2nnc3sc(-c4ccccc4OC)nn23)cc1,-20%,1%,?,-6%[10 µM],-2,-27
c1ccc2c(Nc3ccc4c(c3)OCCO4)c3c(nc2c1)CCCC3,4.6µM*,-5%,16µM*,13%,4,-134*
O=C(NCC1CC1)C1Cc2c(-c3ccc4c(c3)OCO4)ccnc2O1 (stereo not drawn),?,.,18µM*,.,-9,0
CC(=O)NC(=S)Nc1cccc([N+](=O)[O-])c1,14%,16%,-21%,?,-14,-30
Cc1cccc(Cn2c(Sc3nc(C)cs3)nc3c2c(=O)[nH]c(=O)n3C)c1,?,4%,18µM*,11%,-2,26
CCC(=O)N1CCN(c2ccccc2NC(=O)COc2ccc(C(C)C)cc2)CC1,?,-11%,16µM*,-7%,1,0
O=C(c1ccc(-c2nc3ccccc3s2)s1)N1CCOCC1,?,?,?,4.5µM*,-11,-21
CN(C)c1ccc(C(=O)/C=C/c2ccc(C#N)cc2)cc1,.,.,.,.,1,.
O=C1CS/C(=N/N=C\c2ccn[nH]2)N1,1%,?,-2%,10µM*,1,9
O=C(CN1CCN(C(=O)c2cccc(I)c2)CC1)N1CCCCC1,.,.,.,.,-3,.
CCCc1[nH]n(-c2nc3ccccc3s2)c(=O)c1C=NCCCN(CC)CC,-7%,-19%,2%,20µM*,3,15
Cc1oc(-c2ccccc2)nc1C(=O)N1CCN(C)CC1c1ccccc1 (stereo not drawn),.,.,.,.,-1,.
Clc1ccccc1CSc1nc(CN2CCOCC2)nc2ccccc12,.,.,.,.,3,.
O=C(CCSc1nc(-c2ccco2)cc(C(F)(F)F)n1)NCc1ccccn1,-28%,9%,-20%,34%,-1,-22
CCC/C=C/c1ccc(CN2C(C)C(=O)N(Cc3cn(Cc4ccco4)nn3)CCS2(=O)=O)cc1 (stereo not drawn),?,.,?,.,2,?
CCCOc1ccc(/C=C/C(=O)Nc2ccc([N+](=O)[O-])cc2)cc1,18µM*,2%,21µM*,?,-13,-87*
O=C(CN1CCN(S(=O)(=O)c2ccccc2F)CC1)Nc1ccccc1C(=O)c1ccccc1,?,-2%,29µM*,6%,1,-17
